According to PubChem BioAssay (NCATS):
Records with an inconclusive call do not appear. A call without a number means that no potency is given here. Activity calls are given as the source filed them. Calls follow the shape of the dose curve; as a rule, active = well fitted curve in the direction sought with a large enough effect; inconclusive = small, poorly fitted or top-dose-only effect, or another doubt; inactive = no such curve, though single readings can be large; an effect the other way counts as inactive or inconclusive.

Key:
[1] = OV-KATE Cancer Cell Toxicity qHTS against the NCATS CANVASS Library (AID 1347345); details: OV-KATE cells viability, CellTiter-Glo luminescence, 72 h; series mostly up to 38.3 µM
How it was run: (§1)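 Viability was assessed by adding CellTiter-Glo reagent to treated cultures and reading luminescence after 15min at room temperature. Treatment lasted 72 h at 37 degrees C/5% CO2, using an 11-point series on 1000 cells/well.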

[2] = SW1088 Cancer Cell Toxicity qHTS against the NCATS CANVASS Library (AID 1347350); details: SW1088 viability, CellTiter-Glo luminescence, 72 h; series mostly up to 38.3 µM; also: nearly all actives have a fitted effect of over 75% in size
How it was run: as §1

[3] = UWB1.289-WTBRCA1 Cancer Cell Toxicity qHTS against the NCATS CANVASS Library (AID 1347354); details: UWB1.289-WTBRCA1 viability, CellTiter-Glo luminescence, 72 h; series mostly up to 38.3 µM
How it was run: (§2)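 qHTS cytotoxicity: compounds tested in 11 concentrations on 1000 seeded cells per well over 72 h; bortezomib served as control; signal from CellTiter-Glo luminescence.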

[4] = tested on: NAD(P)H diaphorase (Clostridium kluyveri); experiment: Diaphorse counterscreen qHTS: Assay Interference Panel against the NCATS CANVASS Library (AID 1347362); details: Diaphorase enzyme, resazurin to resorufin fluorescence; series mostly up to 57.5 µM
How it was run: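 Counterscreen for coupling-enzyme interference: resorufin fluorescence from resazurin/NADH turnover, read after 5 min at room temperature. Compounds were tested over an 11-point series after 15 min dark preincubation with diaphorase in PBS-Tween.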

[5] = KB-8-5-11 Cancer Cell Toxicity qHTS against the NCATS CANVASS Library (AID 1347364); details: KB-8-5-11 MDR cells viability, CellTiter-Glo, 72 h; series mostly up to 46.1 µM; also: nearly all actives have a fitted effect of over 75% in size; also: potency is read from the fitted curve at half-maximal effect
How it was run: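 Natural products were titrated in 11 points onto KB-8-5-11 cells, 500 per well, and cytotoxicity was scored from CellTiter-Glo luminescence after 72 hr culture.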

[6] = SDT Cancer Cell Toxicity qHTS against the NCATS CANVASS Library (AID 1347365); details: SDT dog glioma viability, ATP luminescence, 72 h; series mostly up to 46.1 µM; also: potency is read from the fitted curve at half-maximal effect; nearly all actives have a fitted effect of over 60% in size
How it was run: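 Dispense 500 SDT cells per well; pin-transfer compounds; incubate 72 hr at 37C, 5% CO2, 95% RH; add CellTiterGlo and read luminescence.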

[7] = KB-3-1 Cancer Cell Toxicity qHTS against the NCATS CANVASS Library (AID 1347366); details: KB-3-1 viability, CellTiter-Glo luminescence, 72 h; series mostly up to 46.1 µM; also: nearly all actives have a fitted effect of over 75% in size
How it was run: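 KB-3-1 cells (500/well) in DMEM with 10% FBS were exposed to compounds for 72 h at 37C. Viability was read by CellTiter-Glo luminescence.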

[8] = qHTS for ATAD5 Agonist screened against the NCATS CANVASS Library (AID 1347367); details: HEK293T ATAD5-luciferase reporter, luminescence, 16 h; series mostly up to 46.1 µM;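 also: luciferase reporter driven by ATAD5 which rises upon DNA damage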
How it was run: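 Luciferase reporter under ATAD5 control, stably integrated in HEK293T cells (2000/well). Compounds (11 points) incubated 16 h at 37C; viability read first by CellTiter-Fluor, then luminescence reporting ATAD5 activation. MMS positive control.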

[9] = G06 Cancer Cell Toxicity qHTS against the NCATS CANVASS Library (AID 1347368); details: G06 dog glioma cells, viability ATP luminescence, 72 h; series mostly up to 46.1 µM; also: potency is read from the fitted curve at half-maximal effect; nearly all actives have a fitted effect of over 60% in size
How it was run: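 Cytotoxicity toward canine glioma G06 cells is scored from cellular ATP via luminescence after 72 hr compound exposure at 500 cells/well.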

[10] = MCF7 Cancer Cell Toxicity qHTS against the NCATS CANVASS Library (AID 1347369); details: MCF7 viability, ATP luminescence (CellTiter-Glo), 72 h; series mostly up to 46 µM
How it was run: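 MCF7 cells (500/well) were exposed 72 h at 37 °C to compounds in an 11-point series. Viability was read as ATP content by CellTiterGlo luminescence.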

[11] = qHTS for ATAD5 Antagonist screened against the NCATS CANVASS Library (AID 1347370); details: HEK293T-ATAD5-luc, 5-FUrd stimulated, luminescence, 16 h; series mostly up to 46.1 µM; also: nearly all actives have a fitted effect of over 65% in size; also: potency is read from the fitted curve at half-maximal effect
How it was run: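 HEK293T cells with a stably integrated ATAD5-controlled luciferase reporter were exposed to compounds (11-pt) alongside 10 uM 5-fluorouridine as ATAD5 stabilizer for 16hr at 37C. Viability was read by CellTiter-Fluor fluorescence, then ATAD5 by luminescence.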

[12] = J3T Cancer Cell Toxicity qHTS against the NCATS CANVASS Library (AID 1347371); details: J3T dog glioma viability, ATP luminescence, 72 h; series mostly up to 46.1 µM; also: potency is read from the fitted curve at half-maximal effect
How it was run: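 Viability of the J3T glioma line from dog is scored by ATP luminescence after a 72 hr incubation with natural products.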

[13] = qHTS for Hypoxia signaling pathway (HIF-1) antagonists against the NCATS CANVASS Library (AID 1347374); details: HRE-bla ME-180 cells, HIF-1 beta-lactamase reporter, CoCl2; series mostly up to 38.3 µM; also: nearly all actives have a fitted effect of over 60% in size; also: potency is read from the fitted curve at half-maximal effect
How it was run: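 HRE-bla ME-180 cells (2,000/well, 0.5% dialyzed FBS) were pre-incubated 5 h, then given an 11-point compound series plus CoCl2 (60 uM solution as added) for 17 h at 37C. CCF4 β-lactamase read (ex 405, em 460/530 nm) after 2 h at RT.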

[14] = qHTS for H2AX Agonists against the NCATS CANVASS Library (AID 1347378); details: CHO-K1 H2AX phosphorylation, HTRF TR-FRET, 3 h; series mostly up to 76.9 µM
How it was run: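 CHO-K1 cells (1000/well, overnight at 37C) exposed to compounds at several concentrations for 3 hr at 37C, 0.76% DMSO final. Lysates read by TR-FRET (phospho-H2AX S139 Eu-cryptate antibody / H2AX-d2 antibody) after 24 hr at room temperature; 665/615 nm ratio.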

[15] = qHTS for Inflammasome Signaling Inhibitors: IL-1-beta AlphaLISA screen against the NCATS CANVASS Library (AID 1347379); details: THP-1 LPS/ATP, IL-1B AlphaLISA secretion, 16 h; series mostly up to 57.5 µM;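 also: human THP-1 cells primed with LPS then triggered with ATP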
How it was run: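 Human THP-1 cells were pretreated 1 hr at 37 °C with compounds (up to 57.5 uM final), then stimulated with LPS (250 ng/mL final) and ATP (1.25 mM final). Secreted IL-1B was read by AlphaLISA after 16 hr.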

[16] = qHTS for inhibitors of Wild type Zika virus screened against the NCATS CANVASS Library (AID 1347396); details: Vero cells, Zika virus CPE, CellTiter-Glo, 72 h; series mostly up to 45.9 µM;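 also: ATP luminescence of surviving cells so rescue from viral cell killing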
How it was run: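 Vero 766 cells, 1000/well, o/n attach; cpds pin-transferred (11-pt qHTS); WT Zika added; 72 h, 37C, 5% CO2; CellTiter Glo lumi. Uninfected + vehicle = 100% inhibition.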

[17] = HEK-293 Cancer Cell Toxicity qHTS against the NCATS CANVASS Library (AID 1347355); details: HEK-293 viability, CellTiter-Glo luminescence, 72 h; series mostly up to 46.1 µM; also: nearly all actives have a fitted effect of over 65% in size; also: potency is read from the fitted curve at half-maximal effect
How it was run: as §2

[18] = target: Nuclear receptor subfamily 1 group I member 3 (Homo sapiens) (UniProt Q14994); experiment: qHTS for Constitutive Androstane Receptor (CAR) Antagonist screened against the NCATS CANVASS Library (AID 1347372); details: HepG2-hCAR-CYP2B6 luciferase, CITCO-stimulated antagonist mode; series mostly up to 46.1 µM;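 also: cells stimulated with 50 nM CITCO agonist so inhibition reflects antagonism; luciferase from CYP2B6 promoter reporter driven by hCAR in HepG2 cells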
Sequence of Nuclear receptor subfamily 1 group I member 3 (Homo sapiens) (Q14994 whole entry, looked up): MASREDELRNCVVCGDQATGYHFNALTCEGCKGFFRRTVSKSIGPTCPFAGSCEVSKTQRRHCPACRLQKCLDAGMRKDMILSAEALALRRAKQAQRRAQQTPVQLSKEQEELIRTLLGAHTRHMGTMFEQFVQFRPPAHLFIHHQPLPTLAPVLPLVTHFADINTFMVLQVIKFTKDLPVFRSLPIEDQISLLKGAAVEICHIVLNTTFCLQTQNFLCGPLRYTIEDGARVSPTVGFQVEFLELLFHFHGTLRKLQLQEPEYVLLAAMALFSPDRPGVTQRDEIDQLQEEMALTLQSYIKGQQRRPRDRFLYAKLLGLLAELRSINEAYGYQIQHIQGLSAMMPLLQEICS
How it was run: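 HepG2-CYP2B6-hCAR double-stable cells plated, 4hr attach; cpd pin-transferred; CITCO 50 nM final; 24hr 37C/5% CO2; CellTiter-Fluor 1hr (fluorescence), then ONE-Glo luminescence.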

[19] = qHTS for inhibitors of ER calcium dysfunction: SERCaMP assay screened against the NCATS CANVASS Library (AID 1347393); details: SH-SY5Y GLuc-SERCaMP (Gaussia luciferase released on ER calcium loss) secretion, thapsigargin, luminescence; series mostly up to 76.6 µM; also: nearly all actives have a fitted effect of over 40% in size; also: potency is read from the fitted curve at half-maximal effect
How it was run: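 Thapsigargin-induced ER calcium depletion drives GLuc-SERCaMP secretion from SH-SY5Y cells; compounds given 16 h beforehand were scored by lowered coelenterazine luminescence after 4 h challenge.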

[20] = Secretion counterscreen for inhibitors of the SERCaMP assay screened against the NCATS CANVASS Library (AID 1347390); details: SH-SY5Y constitutive GLuc secretion, luminescence, 20 h; series mostly up to 76.6 µM;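 also: light from luciferase secreted into medium read as a measure of general secretion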; also: potency is read from the fitted curve at half-maximal effect
How it was run: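 SH-SY5Y cells with constitutively secreted GLuc reporter, 1000 cells/well, treated 20 h at 37C with compounds at 0.001 - 77 uM final; secreted luciferase read as luminescence after coelenterazine; Brefeldin A as positive control.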

Structure (SMILES) | Potency [1] | Potency [2] | Potency [3] | Potency [4] | Potency [5] | Potency [6] | Potency [7] | Potency [8] | Potency [9] | Potency [10] | Potency [11] | Potency [12] | Potency [13] | Potency [14] | Potency [15] | outcome [16] | Potency [17] | Potency [18] | Potency [19] | Potency [20]
CC1=C(C)C(=O)OC(C(C)C2(O)CCC3C4C5OC5C5(O)CC=CC(=O)C5(C)C4CCC32C)C1 (stereo unspecified) | inactive | inactive | inactive | inactive | inactive | 13.2 µM (active) | inactive | inactive | 23.5 µM (active) | inactive | inactive | inactive | inactive | inactive | inactive | inactive | – | – | – | –
CN1CCc2cc3c(c4c2C1(C)C(=O)c1cc(O)ccc1-4)OCO3 (stereo unspecified) | – | inactive | inactive | inactive | 23.5 µM (active) | 1.48 µM (active) | – | inactive | 1.18 µM (active) | – | 13.2 µM (active) | inactive | 13.3 µM (active) | inactive | inactive | inactive | 18.7 µM (active) | inactive | 19.3 µM (active) | –
C/C(=C\[C@@H](C)CC/C=C/CC/C=C/C(=O)O)[C@H](O)[C@H](C)C(=O)CCCC1CC(=O)NC(=O)C1 | inactive | inactive | inactive | inactive | inactive | – | inactive | inactive | – | inactive | inactive | inactive | inactive | inactive | inactive | inactive | inactive | – | inactive | inactive
C/C=C/c1cc2c(c(=O)o1)C(=O)[C@@H](O)[C@H](C)O2 | – | – | – | inactive | – | 10.5 µM (active) | inactive | inactive | 5.26 µM (active) | inactive | – | 26.4 µM (active) | 14.9 µM (active) | – | 21.7 µM (active) | inactive | 9.35 µM (active) | – | – | 34.3 µM (active)
